Screening data from PubChem.
D1 antag: antagonists of human D1 dopamine receptor | P21728 | HEK293 TREx D1 cells, calcium flux, dopamine EC80; hits give low values | activity change, negative = inhibition, % at 10 µM | hit rate 3.2% among 360,000; in the data active = activity change below about -30%; note: % is set by controls: 0 for no effect and ±100 for the full control effect
Target sequence (P21728 whole entry, looked up): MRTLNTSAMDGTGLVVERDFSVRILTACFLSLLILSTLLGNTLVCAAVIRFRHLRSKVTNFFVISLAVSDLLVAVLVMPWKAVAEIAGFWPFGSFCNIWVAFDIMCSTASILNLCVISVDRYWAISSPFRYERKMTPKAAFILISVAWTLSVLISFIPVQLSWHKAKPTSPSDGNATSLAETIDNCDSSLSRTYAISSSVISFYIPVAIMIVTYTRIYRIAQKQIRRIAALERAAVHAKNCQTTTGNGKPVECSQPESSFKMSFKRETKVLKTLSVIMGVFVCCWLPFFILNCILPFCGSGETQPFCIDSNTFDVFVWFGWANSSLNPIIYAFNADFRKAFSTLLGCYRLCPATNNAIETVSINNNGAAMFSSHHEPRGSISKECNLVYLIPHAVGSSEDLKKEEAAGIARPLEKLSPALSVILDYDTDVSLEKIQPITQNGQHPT
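Antagonism measured as reduced calcium response to an EC80 dopamine addition following 180 s compound pre-read; cells were inducible HEK293 Trex D1 plated overnight at 30 C, read kinetically at 1 cycle/sec.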
TRHR ag: TRH receptor (human) agonism | TRHR cells, calcium flux fluo-8, FDSS agonist mode | activation, % at 2 µM | hit rate 0.18% among 360,000; note: 0% is about no effect
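TRHR-expressing cells, plated overnight in medium with 10% serum, were loaded with fluo-8 calcium dye at room temperature. After a 10 s baseline, library compound was pin-added and calcium release was recorded kinetically (ex 480/em 530) as agonist response.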
TRHR enhancer: allosteric enhancers of human TRH receptor | AID 493056 | hit rate 0.66% among 360,000 | TRHR cells, fluo-8 calcium fluorescence, EC20 TRH enhancement | P34981 | enhancement, % at 2 µM; in the data active = enhancement above about 30%; note: 0% is about no effect
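TRHR-expressing cells loaded with fluo-8 calcium dye were read kinetically (ex 480/em 530) during compound addition, then stimulated with an EC20 of TRH (10 nM final). Enhancement of the Gq-mediated intracellular calcium response was scored.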
D1 potentiator: enhances dopamine response at the human D1 receptor; P21728; HEK293 TREx D1 cells, calcium flux, dopamine EC20 potentiation; potentiation, % at 10 µM; hit rate 0.036% among 360,000; AID 504651; in the data active = potentiation above about 30%; note: 0% is about no effect
D1 agonist: agonists of human D1 dopamine receptor | activation, % at 2 µM | hit rate 1% among 360,000 | HEK293 T-REx D1 cells, calcium flux, agonist mode | P21728; note: 0% is about no effect
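Agonism was scored from calcium flux recorded over 180 s (1 read/s) after pintool compound addition, following a 10-cycle baseline. Cells were inducible force-coupled HEK293 TREx D1, plated overnight at 30 C and loaded with no-wash calcium dye.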
USP1-UAF1 inh: USP1/UAF1 (human) deubiquitinase inhibition. AID 743255. O94782. Potency, µM (titrated, usually from 57.1 µM), for the others: at the top dose activity change, negative = inhibition, hits mostly inhibitors. hit rate 0.23% among 390,000. recombinant USP1/UAF1, Ub-Rhodamine cleavage fluorescence; active = well fitted inhibition curve with a large enough effect; inconclusive = small, poorly fitted or top-dose-only effect; inactive = no such curve, though single readings can be large or run the other way; note: potency is the fitted concentration of half-maximal effect; % is set by controls: 0 for no effect and ±100 for the full control effect; nearly all actives have a fitted effect of over 60% in size
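1 nM enzyme complex + cpd, 15 min RT; start with Ub-Rho 150nM final; kinetic fluorescence ex 480/em 540, 6 reads q60 s. Buffer 50mM HEPES pH 7.8, 0.5mM EDTA, 0.1 mg/ml BSA, 1mM TCEP, 0.01% Tween-20.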
An asterisk follows results filed as active; u = inconclusive; x = not tested or not shown. Shown are actives, neighbours in structure and some others; about 4.4% of the full set was active somewhere. Cut-off read from the data, not from the text of the source, unless noted: active = activation above about 30%; inactive = the rest.

SMILES	D1 antag	TRHR ag	TRHR enhancer	D1 potentiator	D1 agonist	USP1-UAF1 inh
COc1ccc2c(c1O)-c1ccccc1CCN(C)C2	-16	0	-2	-2	0	17%
Cc1cc(C)n(C(=O)CNC(=O)c2cccs2)n1	-6	0	37*	2	1	-18%
O=C(Cn1cnc2ccccc21)N/N=C/c1ccc([N+](=O)[O-])cc1	-4	0	2	1	4	-1%
O=[N+]([O-])c1ccc(N(c2ccccc2)c2ccccc2)cc1	21	0	-1	1	42*	-22%
Cc1ccc(OCC(=O)Nc2cccc(C(=O)OCc3cc(=O)n4cc(C)sc4n3)c2)cc1	-10	-1	-2	-1	2	-15%
N/C(=N\OC(=O)c1ccccc1)c1cccnc1	-50*	1	-1	2	3	-4%
CC(C)Nc1ccc(-c2nc(-c3ccco3)no2)cc1[N+](=O)[O-]	-9	0	-1	-1	0	-23%
N#Cc1ccccc1NC(=O)CSc1ncn[nH]1	-35*	-1	-2	-3	1	-24%
CCC(=O)N(CC)c1nc(-c2cc(OC)ccc2OC)cs1	30	0	11	-3	34*	-17%
CCC(C)NC(=O)c1ccc2c(c1)N=C(C)c1cc(C)ccc1S2 (configuration not stated)	15	0	-1	-2	9	-8%
COc1ccc(C(C)=O)cc1CSc1nnnn1-c1ccc(O)cc1	-35*	0	-2	-7	3	-22%
O=C(Cn1c(-c2cccs2)cc2cc(F)ccc21)NCCCN1CCN(c2ccc(F)cc2)CC1	-35*	0	8	0	-2	-24%
COC(=O)c1ccc(N2C(=O)Cc3cc(OC)c(OC)cc3C2c2ccc(F)cc2)cc1 (configuration not stated)	-10	0	7	-1	0	-14%
COc1ccccc1NC(=O)c1cc(Br)ccc1Cl	-35*	0	-2	-1	0	-12%
CCCCn1c(=O)c(CCC(=O)OCC(=O)NC(=O)NCCOC)nc2ccccc21	12	0	-1	-1	4	-10%
COc1ccc(-c2cc(-c3cccs3)c(C#N)c(SCC(=O)NCc3ccccc3)n2)cc1	11	0	3	4	1	-4%
Fc1ccc(-c2ccc(CNCCSc3nnnn3-c3ccccc3)o2)cc1	7	-1	2	2	34*	-19%
CCc1ccc(S(=O)(=O)c2nnn3c2nc(NC2CCCC2)c2sccc23)cc1	-32*	1	-2	-6	4	-18%
O=C(CSc1nccc(=O)[nH]1)Nc1ccc2c(c1)OCCO2	-58*	1	4	-1	1	-16%
CCOC1(OCC)N=C(N)C2(C#N)C(c3cccc(C)c3)C12C#N (configuration not stated)	-82*	0	1	-2	0	-13%
COc1ccc(CNC2CCCc3ccccc32)cc1OC (configuration not stated)	9	0	-2	-8	9	-10%
O=C(CSc1nc(-c2ccccc2)nn1C(=O)c1ccccc1)Nc1cccc([N+](=O)[O-])c1	-34*	0	19	-2	15	-8%
COc1ccc(-n2cc(C(=O)c3cc(Cl)ccc3O)cc(C#N)c2=O)cc1	-35*	4	-3	-10	20	-19%
COc1ccccc1NC(=O)Nc1ccc2c(c1)CCC2	-14	-1	1	38*	2	-25%
COc1cc(CNCc2cccnc2)ccc1OCc1ccccc1	4	0	10	-2	14	-19%
SMILES	D1 antag	TRHR ag	TRHR enhancer	D1 potentiator	D1 agonist	USP1-UAF1 inh
COCCNC(=O)CS(=O)Cc1nc(-c2ccc(Cl)cc2)oc1C (configuration not stated)	9	-1	-3	-5	0	-14%
CN1CCN(C2=C(Cl)C(=O)c3ccccc3C2=O)CC1	x	x	x	x	x	3.5µM*
O=C(CCC(=O)Nc1ccc(F)cc1)N/N=C/c1cccs1	2	0	3	7	0	-21%
CN1CCN(C(=O)CSc2ccc(C(F)(F)F)cc2[N+](=O)[O-])CC1	-65*	0	-4	-10	4	-6%
N#CC1=C(N)N(c2cccc(Cl)c2)C2=C(C(=O)CCC2)C1c1cc(CN2CCOCC2)cs1 (configuration not stated)	7	-2	-4	1	1	-15%
CCOc1ccc(-c2nc(C(N)=O)c3c(n2)n(-c2ccc4c(c2)OCO4)c(=O)n3CC)cc1	-14	0	9	-4	1	-14%
C/C(=N\NC(=O)CNc1ccc(F)cc1)c1cc2ccccc2o1	-40*	-1	-5	-5	2	-4%
CCOC(=O)N1CCN(CC(O)COc2ccccc2C(C)(C)C)CC1 (configuration not stated)	-8	0	4	1	7	-15%
CCc1ccc(NC(=O)NNC(=O)CCc2ccccc2)cc1	-61*	0	1	-5	1	-20%
Cc1nnc(SCC(=O)NC2CCCc3c2cnn3-c2ccc(F)cc2F)o1 (configuration not stated)	12	1	-2	-8	0	-8%
O=C(NC1CCCC1)C(c1ccsc1)N(C(=O)Cc1cccs1)c1ccc(F)cc1 (configuration not stated)	-7	2	-6	-9	1	-2%
COc1cccc(-n2c(SCC(=O)N3CCCc4ccccc43)nc3c([nH]c4ccccc43)c2=O)c1	-35*	0	-5	3	0	-22%
O=C(c1ccc(F)cc1)N1CCN(C2CCC(c3ccccc3)CC2)CC1 (configuration not stated)	-41*	-1	11	1	3	-20%
CN1C(=O)Cc2cc([S+](=O)([O-])N3CCN([S+](=O)([O-])c4c(F)cccc4F)CC3)ccc21	-13	1	-2	-7	3	x
COc1cccc(Cc2nc3ccccc3nc2SCC(=O)Nc2ccccc2F)c1	6	2	-1	-2	9	-4%
COc1ccc(C(=O)N2CCN(C3CCC(c4ccccc4)CC3)CC2)cc1OC (configuration not stated)	-37*	0	-2	-12	-1	-8%
Cc1ccc(Oc2ccc(OCC(=O)NC3CCS(=O)(=O)C3)cc2)cc1 (configuration not stated)	-48*	-1	-11	x	36*	-1%
CN(C)C(=O)CSc1nnc2sc3ccccc3n12	-3	1	-4	-7	2	-11%
COc1ccc(CCN(C)C2CCCN(S(=O)(=O)c3ccc(C)cc3)C2)cc1OC (configuration not stated)	-37*	0	-1	-9	-3	-11%
Cc1cc(C)cc(-n2ncc3c2CCCC3NC(=O)c2cc(C)n(C)n2)c1 (configuration not stated)	-20	0	-1	-7	14	-19%
